# A selection: hits, their analogues and other compounds. The true share with any hit is near 2.9%.
# Shn3 inh set2: reduces Shn3 3'UTR luciferase signal in osteoblasts | actives 0.52% (n = 360,000) | Clone20 osteoblast Shn3 3'UTR firefly luciferase, 24 h | inhibition, % at 12.5 µM;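 active means mean inhibition of at least 75% with every replicate also reaching 75%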;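 further: 0% = median of neutral control wells and 100% = pilot-screen positive control compound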
# KKLEB cytotox: counter-screen for CF NF-kB inhibitors: cytotoxicity. AID 602141. KKLEB CF airway cells viability, ATPlite luminescence, overnight; stronger effect = lower value; cells stimulated with P. aeruginosa culture filtrate. actives 0.36% (n = 360,000). activity change (cytotoxicity), % at 5 µM;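 active means corrected activity change at or below -50% at 5 µM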
# EBV LMP1 NFkB: Epstein-Barr LMP1 NF-kappaB reporter inhibition | actives 0.69% (n = 350,000) | inhibition, % at 12.5 µM | LMP1-induced NF-kappaB luciferase reporter cells, luminescence; in the data active means inhibition above about 41%;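 further: 0% = neutral control wells and 100% = reference inhibitor control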
# CF NFkB inh: cystic fibrosis NF-kB activation inhibition; KKLEB NF-kB-GFP reporter, PAF-induced, GFP fluorescence overnight; inhibition, % at 5 µM; actives 0.86% (n = 360,000);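 active means at least 50% inhibition at 5 µM, scaled per plate between neutral and stimulator controls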;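 further: PAF is a Pseudomonas aeruginosa culture filtrate used as stimulus; plate controls were PAF-stimulated DMSO wells for no effect and unstimulated DMSO wells for full effect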
# Peg3 prom inh: reduces Peg3 promoter-driven luciferase expression in HeLa. HeLa PEG-Prom luciferase reporter, luminescence, overnight. inhibition, % at 20 µM. actives 1.7% (n = 360,000). AID 588405;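 active means inhibition of at least 50% at 20 µM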
# HIF-2a block: inhibitors of HIF-2a | 786-0 RCC cells HIF-2a reporter, luciferase luminescence, overnight | inhibition, % at 18.8 µM | actives 0.72% (n = 360,000) | AID 624352;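 active means inhibition of the luminescence signal of 40% or more relative to plate controls, in a single-dose primary screen at 18.75 µM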
# * hit, by the source's call; . = no result shown; ! = not confirmed by another sample.
SMILES,Shn3 inh set2,KKLEB cytotox,EBV LMP1 NFkB,CF NFkB inh,Peg3 prom inh,HIF-2a block
O=C(Nc1ncnc2c1C(c1ccccc1)c1c(ccc3ccccc13)O2)c1ccccc1 (centres undefined),11,-15,-3,39,34,17
CC(C)NC1(C(N)=O)CCNCC1,87*,-3,6,5,3,-5
CC(C)C[C@H](NC(=O)c1nc[nH]c1C(=O)NCCCCCNC(=O)OC(C)(C)C)C(=O)OCc1ccccc1,-9,-7,4,-9,12,16
FC(F)(F)c1cc(Oc2ccccc2)ncc1-c1nnc(-c2ccccc2Cl)o1,7,-8,4,-16,-1,-11
O=C(Nc1ccccc1)c1ccccc1Oc1ccc(C(F)(F)F)cc1[N+](=O)[O-],3,4,-2,-4,56*,6
CC(NCc1ccc(OCc2ccc(Cl)cc2)cc1)C(O)c1ccccc1 (centres undefined),97*,-18,-34,32,104*,-63
COc1ccc2nc(NC(=O)c3ccc([N+](=O)[O-])o3)sc2c1,-15,-21,-16,66*,-25,-136
Cc1cc(C)c(C(N)=O)c(SCC(=O)c2cc(C)n(-c3cc(C)on3)c2C)n1,90*,19,6,12,-1,6
Cc1cccc(NC2=C/C(=N/S(=O)(=O)c3cccs3)c3ccccc3C2=O)c1,93*,-65*,-2,93*,45,7
Cc1cc(C)n2ncc(/C(N)=N/OC(=O)Nc3ccc(Cl)cc3)c2n1,.,4,-6,-18,-21,-31
COc1cc2[nH]c(=O)n(CCCCCC(=O)N3CCN(c4ccccc4)CC3)c(=O)c2cc1OC,-13,-5,7,15,58*,26
O=C(Cc1ccc(Cl)cc1)NCC(=O)N1CCCCCC1,3,8,0,9,4,12
Cc1ccc(S(=O)(=O)NC(=NCc2ccccc2)c2ccc(F)cc2)cc1,1,-8,-5,14,51*,26
COc1ccc(Oc2nc3c(c(=O)n(C)c(=O)n3C)n2Cc2cccc(OC)c2)cc1,2,9,-3,-2,5,18
CCN(CC)CCNC(=O)c1c(C)n(-c2ccccc2)c2cc(Br)c(OC)cc12,4,-16,-39,16,65*,22
Cc1cc(N2CCCC2=O)cc(C)c1S(=O)(=O)Nc1c(C)nn(C)c1C,14,9,49*,-4,7,21
COc1ccccc1/C=C1\SC(=S)N(CCC(=O)NNC(=O)c2ccccc2O)C1=O,-1,-27,14,2,31,26
COc1ccc(-c2cnc(NCc3cc4c(cc3[N+](=O)[O-])OCO4)n2C)cc1,17,-5,66*,6,-8,5
COc1ccc(-c2cc(=O)oc3c(C)c(O)c(CN(C)C)cc23)cc1,5,-5,3,55*,21,19
CCCNC(=O)CN1CCN(c2cc3ccccc3c(Cl)n2)CC1,16,-8,-13,-2,-3,5
NC(=O)CSc1nnc(-c2ccccc2)c(-c2ccccc2)n1,15,-1,-4,4,-23,9
Cc1ccc(S(=O)(=O)N2CCN(C(=O)c3ccccc3OCc3c(C)noc3C)CC2)cc1C,3,-8,-3,1,5,-5
O=C1c2cccc(OCC(=O)N3CCCc4ccccc43)c2CCN1Cc1ccc(Br)cc1,51,-14,15,5,58*,-15
O=C(CSc1nnc(C2CC2)n1-c1ccccc1)Nc1ccc(N2CCOCC2)cc1,-14,-7,-5,12,14,8
CC(C)(C)OC(=O)NCc1ccc(NC(=O)c2nc[nH]c2C(=O)NCCNC(=O)c2[nH]cnc2C(=O)Nc2ccc(CNC(=O)OC(C)(C)C)cc2)cc1,-15,-32,-82,72*,84*,7
SMILES,Shn3 inh set2,KKLEB cytotox,EBV LMP1 NFkB,CF NFkB inh,Peg3 prom inh,HIF-2a block
O=C1C(=Cc2ccc(Cl)cc2)CCc2ccccc21,-67,-42,.,-6,-203,-214
Cc1ccc(C(=O)Nc2cccc(C(=O)N/N=C/c3ccccc3F)c2)cc1,-45,2,59*,-2,15,-43
Cc1ccc(Sc2ncnc3onc(C)c23)c(C)c1,-24,-2,21,17,0,-4
O=C(Nc1ncccc1O)c1cc2ccccc2o1,-57,8,42*,-41,-55,-49
CCOC(=O)c1c(Nc2ccc(Cl)cc2)sc(/C=C2\C=Nc3ccccc32)c1O,10,-51*!,0,26,27,3
CCn1c(/C=C/c2cc(Br)ccc2O)nc2ccccc2c1=O,-2,-10,-21,30,68*,22
O=C(CCN1C(=O)/C(=C/c2ccccc2)SC1=S)Nc1ccccn1,-4,12,1,-2,20,8
Cc1ccccc1Nc1nc(N)nc(COC(=O)/C=C/c2ccco2)n1,-11,-6,8,8,-10,4
CCOC(=O)c1cn2nc(N3CCCCC3)ccc2n1,30,-6,59*,-2,-5,-81
CCCC(=O)NC1=C(Cl)C(=O)c2ccccc2C1=O,90*,16,-7,17,98*,95*
CN=C1S/C(=C\c2ccc(O)c(Br)c2)C(=O)N1C,-8,-37,45*,28,-9,-100
COc1cc(/C=C/C(=O)O)ccc1O,0,1,-2,-16,7,20
CC(C)(C)OC(=O)NCCCCCNC(=O)c1[nH]cnc1C(=O)N[C@@H](Cc1ccccc1)C(=O)OCc1ccccc1,-9,-1,2,-5,59*,18
O=C(c1cccc(S(=O)(=O)N2CCN(c3ccc(F)cc3)CC2)c1)N1CCCC(C(F)(F)F)C1 (centres undefined),92*,3,25,-18,7,10
Cc1ccc(NC(=O)c2ccc(NCCc3ccccc3)c([N+](=O)[O-])c2)cc1F,10,-50*,16,46,19,6
COCCn1c(SCC(=O)c2c(-c3ccccc3)n(C)c3ccccc23)nnc1-c1ccncc1,-31,-9,1,20,8,18
CC(C)CC(=O)Nc1nnc(SCC(=O)Nc2ccc3c(c2)OCO3)s1,12,-12,-1,16,-25,-17
CC1=CC(C)(C)Nc2ccc(C)cc21,-16,2,4,6,7,6
CC(=O)OCC(=O)Nc1c(C)cccc1C,-2,0,-8,6,2,1
COc1ccc(-c2ccc3c(c2)S(=O)(=O)c2cccc(C(=O)NCc4cc(C)oc4C(F)(F)F)c2C3=O)cc1OC,19,1,86*,-1,6,0
Cc1ccccc1CSCC(=O)Nc1ccccc1F,-88,-1,-13,-7,-94,-199
